Activity calls are given as the source filed them. How the source made its calls: active means hit-call score of the fitted dose curve at least 0.9, where 1 is the maximum; inactive means score below 0.9.
The molecules below were run against human Protein Kinase D2 (PKD2), PRKD2 (gene 25865) (UniProt Q9BZL6) (assay: NVS_ENZ_hPKD2: NovaScreen (NVS) Enzymatic Assay for human Protein Kinase D2 (PKD2)).
Sequence of human Protein Kinase D2 (PKD2), PRKD2 (gene 25865) (Q9BZL6 whole entry, looked up): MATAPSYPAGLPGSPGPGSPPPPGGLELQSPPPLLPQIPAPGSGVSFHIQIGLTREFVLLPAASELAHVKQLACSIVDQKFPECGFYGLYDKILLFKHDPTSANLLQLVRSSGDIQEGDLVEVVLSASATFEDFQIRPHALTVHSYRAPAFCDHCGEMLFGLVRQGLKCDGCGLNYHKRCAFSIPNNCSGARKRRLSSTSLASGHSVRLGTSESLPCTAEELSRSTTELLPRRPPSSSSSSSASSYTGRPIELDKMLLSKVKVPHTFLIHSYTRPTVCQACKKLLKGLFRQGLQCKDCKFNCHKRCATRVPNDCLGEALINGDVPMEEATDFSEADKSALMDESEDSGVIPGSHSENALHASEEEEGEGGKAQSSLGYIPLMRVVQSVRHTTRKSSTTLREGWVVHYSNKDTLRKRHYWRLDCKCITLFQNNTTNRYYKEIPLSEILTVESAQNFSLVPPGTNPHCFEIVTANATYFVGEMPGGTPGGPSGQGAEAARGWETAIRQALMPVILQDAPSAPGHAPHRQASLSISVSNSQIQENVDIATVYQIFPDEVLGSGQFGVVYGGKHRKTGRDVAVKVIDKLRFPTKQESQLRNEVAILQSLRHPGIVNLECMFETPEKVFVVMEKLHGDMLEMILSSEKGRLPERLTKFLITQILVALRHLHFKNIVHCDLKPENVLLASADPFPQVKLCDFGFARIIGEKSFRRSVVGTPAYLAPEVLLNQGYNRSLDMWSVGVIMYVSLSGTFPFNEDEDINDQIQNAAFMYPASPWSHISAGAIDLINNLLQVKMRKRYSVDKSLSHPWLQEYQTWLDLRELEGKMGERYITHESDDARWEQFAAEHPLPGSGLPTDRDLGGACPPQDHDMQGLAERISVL
Description: NVS_ENZ_hPKD2 is a biochemical, single-readout assay that uses extracted gene-proteins in a cell-free assay. Measurements were taken 1 hour after chemical dosing in a 384-well plate.NVS_ENZ_hPKD2 is one of one assay component(s) measured or calculated from the NVS_ENZ_hPKD2 assay. It is designed to make measurements of enzyme activity, a form of enzyme reporter, as detected with fluorescence intensity signals by Fluorescence and electrophoretic mobility shift technology.Data from the assay component NVS_ENZ_hPKD2 was analyzed into 1 assay endpoint. This assay endpoint, NVS_ENZ_hPKD2, was analyzed in the positive analysis fitting direction relative to DMSO as the negative control and baseline of activity. Using a type of enzyme reporter, loss-of-signal activity can be used to understand changes in the enzymatic activity as they relate to the gene PRKD2. Furthermore, this assay endpoint can be referred to as a primary readout, because this assay has produced multiple assay endpoints where this one serves a enzymatic activity function. To generalize the intended target to other relatable targets, this assay endpoint is annotated to the kinase intended target family, where the subfamily is serine/threonine kinase.
Binding assays used specific radioligands (tritiated, iodinated) with non-radioactive competitive displacement ligands in agonist or antagonist protocols (as indicated) and various reference compounds and inhibitors to titrate specific binding to receptors and transporters. Most enzyme assays (CYPs, kinases, phosphatases, proteases, HDACs) used recombinant protein and specific substrates (fluorescence mostly, some colorimetric and radioactive) and inhibitors, followed by a biochemical separation of substrate and product. All assays for the biochemical HTS were initially run in duplicate at a single concentration (10 uM for CYP450 assays and 25 uM for all others). Assay-chemical combinations meeting a pre-defined threshold (e.g., 30% inhibition and other criteria defined below) were then run in singleton concentration-response format with maximum concentration of 20 uM for CYPs and 50 uM for all others. Each assay was run with positive and negative controls, and concurrent controls on every plate. The follow-up (secondary) screen tested active chemical-pairs in concentration series, as well as a few additional assays not tested in the primary screen, some selected negative inactives, and several cases re-run in the concentration series for confirmatory purposes.
COc1ccc(C(c2ccc(OC)cc2)C(Cl)(Cl)Cl)cc1 was tested, and the outcome was “inactive”.
In the case of Oc1ccc(Cl)cc1Cc1ccccc1, the AC50 is reported as 25 µM (active).
In the case of O=C(Nc1ccccc1)Nc1ccnc(Cl)c1, the outcome is reported as “inactive”.
For O=C(Nc1ccccc1)Nc1cnns1, the outcome was “inactive”.
